KDM5B inh = inhibitors of human KDM5B histone demethylase | Q9UGL1 | KDM5B demethylase, FDH-coupled NADH fluorescence (FDH is formaldehyde dehydrogenase) | Potency, µM (titrated, usually from 57.7 µM), usual class: inhibitors | hit rate 2.6% among 220,000; active means well fitted inhibition curve with a large enough effect; further: 0% is about no effect; nearly all actives have a fitted effect of over 70% in size
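qHTS format, multiple compound concentrations. Buffer 50 mM HEPES pH 7.5/0.01% Tween-20; 200 nM KDM5BΔAP final; 10 min compound preincubation; substrate-mix levels 12.5 µM peptide, 25 µM α-KG, 0.25 mM NAD⁺; 30 min RT; ΔRFU.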
* hit, by the source's call; i = inactive; ! = repeats disagree. Only a selection was taken, and hits are over-represented in it overall. Potency means the concentration at half of the fitted maximal effect.

SMILES	KDM5B inh
Cc1noc2ncnc(Nc3ccc(F)cc3)c12	i
COCCNc1ccc(-c2noc([C@@H]3CCCN3C3CCC3)n2)cn1	i
COc1ccccc1OC1(C(=O)O)CCN(c2cc(C)nc(C)c2)CC1	i
CC1=C[C@@H](CC#N)[C@H](C(C)C)C[C@H]1CC(=O)N1CCN(c2cnccn2)CC1	35µM*
CCOC(=O)c1c(C)sc(-c2c(-c3cccc(Cl)c3)[nH]c3c2c(=O)n(C)c(=O)n3C)c1O	i
Cc1ccc(N2CC(c3noc(-c4ccc(F)cc4Cl)n3)CC2=O)cc1 (stereo not given)	i
O=C(c1ccccc1)N1CCc2nc(C3CC3)nc(-c3ccc(Cl)cc3)c2C1	i
Cc1oc(-c2ccccc2)nc1C(=O)NCC(c1ccccc1)N(C)C (stereo not given)	i
O=C(NCc1nnc2ccc(-c3ccccc3)nn12)c1ccco1	28µM*
O=C(c1ccco1)N1CCC(C(=O)N2CCCC2)CC1	i
Cc1ccc(-n2cccc2CC(=O)NCC(C)C)cc1	i
CCOc1cc(=O)n2c(c1C(=O)Nc1cc(F)ccc1F)CCCC2	i
Cc1ccc(C#N)c(N2CC[C@@H](c3ccc4c(c3)OCO4)[C@H](O)C2)n1	28µM*
Cc1nc(CN2CCN(C(=O)NCc3ccccn3)CC2)cs1	i
O=C(NCc1ccc(Br)cc1)c1n[nH]c2c1CCCC2	i
CC(=O)Nc1ccc(S(=O)(=O)[C@H]2CS(=O)(=O)C[C@@H]2N2C[C@H](C)C[C@H](C)C2)cc1	i
O=c1cc(N2CCOCC2)oc2c(-c3cccnc3)nccc12	40µM*
O=C(NCCc1ccccn1)c1cccnc1OC1CCNCC1	28µM*
COCCN1C(=O)c2cccn2CC1CNC(=O)c1cn[nH]c1-c1ccc(F)cc1 (stereo not given)	i
C=CCn1c(-n2nc(C)c(C)c2C)nc2c1c(=O)n(CCN1CCCCC1)c(=O)n2C	i
Cc1ccc(CC(=O)NC2CCN(c3cnn(C)c(=O)c3)CC2)cc1	i
Cc1c(Cl)ccc(S(=O)(=O)NCCCO)c1Cl	i
O=C(NC1CCCN(c2nc3ncccc3o2)C1)c1ccccc1F (stereo not given)	i
Cc1noc(-c2ccc(OC(F)(F)F)cc2)c1C(=O)NC(C)CCc1ccccc1 (stereo not given)	i
CN(C(=O)CSc1cn(CC(=O)N2CCCCCC2)c2ccccc12)c1ccccc1	i
SMILES	KDM5B inh
O=C(NCc1ccc(F)cc1F)c1cc2n(n1)CC(c1ccc(Cl)cc1)OC2 (stereo not given)	i
Cc1noc(C)c1C(=O)N[C@@H]1CN(S(C)(=O)=O)C[C@H]1CN(C)C	i
COCC(=O)N[C@H]1CO[C@H]2[C@@H]1OC[C@@H]2Nc1nccc(-c2ccc(OC)cc2)n1	35µM*
Cc1ccc(NC(=S)N2C3CCCC2CC(NC(=O)C2CC2)C3)cc1C (stereo not given)	i
O=C(NCCC1CCN(C(=O)Nc2cccc(F)c2)CC1)c1ccoc1	i
COc1ncc(-c2nccc3c(=O)cc(N4CCN(C)CC4)oc23)cn1	35µM*
COc1ncccc1-c1cc(C(=O)N2CCCC(OC)C2)c2c(c1)ncn2C (stereo not given)	i
CCCc1nc(C(=O)NC2CC(c3cc(N4CCOCC4)ncn3)C2)cs1 (stereo not given)	i
CCn1cnc2c1c(=O)n(CC(=O)Nc1ccc(Oc3ccccc3)cc1)c(=O)n2Cc1ccccc1	i
O=C(Nc1ncc(Cc2ccc(Cl)cc2)s1)c1ccc2c(c1)CC(c1ccccc1)OC2=O (stereo not given)	i
Cc1ncsc1C(=O)NCc1cccnc1	i
CC1CCC(NC(=O)c2[nH]c3ccccc3c2Cl)CC1 (stereo not given)	i
Cc1cccc(N/N=C(/c2ccccc2)c2ccc(F)cc2)c1C	i
CCN(CC)C(=O)[C@@H]1C[C@@H](NC(=O)c2cc3c(s2)CCCC3)CN1C	i
CC(C)(C)CC(=O)Nc1nc2c(s1)C[C@@H]1[C@](C)(CO)[C@H](O)CC[C@@]1(C)[C@@H]2CC(=O)NCc1ccco1	i
O=C(Nc1ccc(Cl)c(Cl)c1)c1cc2n(n1)CC(c1ccc(Cl)cc1)OC2 (stereo not given)	28µM*
CCn1c(C)ccc(C(=O)N[C@@H]2COCC[C@H]2Oc2ccccn2)c1=O	28µM*
COc1ccc(Cc2nc3nccc(-c4cccnc4)n3n2)cc1	i
O=C(c1cccc(Cl)c1)N1CCCC(n2cc(-c3nc(-c4ccccc4)no3)nn2)C1 (stereo not given)	i
N#C/C(=C/c1cccc(F)c1)S(=O)(=O)c1ccc(Br)cc1	i
CCOc1ccccc1Oc1c(C)oc2cc(OC(=O)N3CCOCC3)ccc2c1=O	i
Cc1c(C)n(CC(C)C)c2ncn3nc(Cc4ccccc4)nc3c12	i
COCCC1(CO)CCCN(Cc2cc(Cl)cc(OC)c2OC)C1 (stereo not given)	i
Cc1cccc(CN2CCCC3(CCN(c4cc(C)c5ccccc5n4)C3)C2=O)c1 (stereo not given)	28µM*
CC(NC(=O)c1noc(-c2ccc3c(c2)OCO3)n1)c1ccccc1 (stereo not given)	i
SMILES	KDM5B inh
CCc1c(C)sc(NC(=O)Cc2ccccc2C)c1C#N	i
O=C(NCC1Cn2cccc2CN1Cc1ccccc1)c1ccoc1 (stereo not given)	28µM*
COc1cccc(-c2nccc3c(=O)cc(N4CCOCC4)oc23)c1	35µM*
CC(C)N(C(=O)Cn1cc(S(=O)(=O)Cc2ccc(Br)cc2)c2ccccc21)C(C)C	i
COc1ccc(C2Cn3nnc(-c4noc(-c5cc(F)ccc5Cl)n4)c3CO2)cc1 (stereo not given)	i
Cc1cccc(N2CCN(C(=O)CCn3c(=O)c4cccn4c4cccnc43)CC2)c1C	i
Cc1ccc(-c2nnc3ccc(N4CCN(Cc5ccccc5)CC4)nn23)nc1	35µM*
CC(=O)N1CCN(C(=O)C[C@@H]2C[C@@H](C(C)C)[C@H](CNC(=O)c3cncnc3)C=C2C)CC1	i
Cc1noc(-c2ccccc2Cl)c1C(=O)NCc1cc(F)cc(F)c1	i
Cc1cccc(OCCc2noc(C3CCN(C(=O)NCc4ccccc4)C3)n2)c1 (stereo not given)	i
CCC(CC)NC(=O)c1cc(-c2ccccc2)nc2ccccc12	i
c1cc(-c2cc3c(ccn3Cc3ccncc3)c(N3CCOCC3)n2)c2[nH]ncc2c1	25µM*
Cc1ccccc1[C@H]1[C@@H](C(=O)N(C)Cc2ncccc2C)C[C@@](C)(C(=O)O)N1C	i
CCCc1cc(C(=O)N2CCC(=O)N(CC3CC3)C(C(C)C)C2)n[nH]1 (stereo not given)	i
CN(c1cc(=O)c2ccnc(-c3ccc([S+](C)(=O)[O-])cc3)c2o1)C1CCOCC1	35µM*
O=C(NCCN1CCOCC1)c1c[nH]c2ncccc12	i
COc1ccc(C(=O)NCc2csc(C(C)C)n2)cc1OC1CCN(C(C)=O)CC1	i
O=C(CSc1nnc(-c2ccncc2)o1)Nc1ccc2c(c1)OCO2	i
COCCn1cnc2c1c(=O)n(CC(=O)Nc1cccc(F)c1)c(=O)n2Cc1ccccc1	i
O=C(NCCCN1CCCC1)c1ccc(-c2ccccc2)cc1	i
Cc1sc(-c2nc(-c3ccccc3)no2)cc1S(=O)(=O)N1CCCCCC1	i
CCc1ccccc1-n1nc(-c2c(C)nc3scc(CC(=O)NCCC(C)C)n3c2=O)cc1C	25µM*

Compound activity deposited in PubChem by National Center for Advancing Translational Sciences (NCATS).
